According to PubChem BioAssay (NCI):
The panel holds about 79,000 compounds, 15% with a hit somewhere; the sample as a whole holds those more often. Calls of active or inactive are those of the source. Cut-off read from the data, not from the text of the source: active = growth inhibition above about 70%; inactive = the rest.

Legend:
[1] = NCI Yeast Anticancer Drug Screen. Data for the rad50 strain (AID 155);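 note: 0% = growth of vehicle-only cultures of the same strain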; conditions: S. cerevisiae rad50 strain growth inhibition; at 50.0 µM; hits give high values
How it was run: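 Readout: growth inhibition relative to vehicle-treated cultures. Compound exposure was carried out in a genetically defined yeast strain deficient in DNA damage repair.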

[2] = NCI Yeast Anticancer Drug Screen. Data for the mec2-1 strain (AID 157); conditions: S. cerevisiae mec2-1 strain, at 50.0 µM, hits give high values
How it was run: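 mec2-1 yeast strain, carrying an alteration in DNA damage repair or cell cycle control, was exposed to compounds; growth inhibition was measured relative to vehicle-treated controls.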

[3] = NCI Yeast Anticancer Drug Screen. Data for the sgs1 mgt1 strain (AID 161);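 note: 0% = growth of cultures given vehicle only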; conditions: S. cerevisiae sgs1 mgt1 strain, at 50.0 µM, hits give high values
How it was run: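 Compounds are added to genetically altered yeast, and growth is compared with cultures given vehicle alone to give percent inhibition.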

[4] = NCI Yeast Anticancer Drug Screen. Data for the cln2 rad14 strain (AID 165);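 note: 0% = growth equal to vehicle treated cultures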; conditions: S. cerevisiae cln2 rad14 strain, at 50.0 µM, hits give high values
How it was run: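 Yeast carrying cln2 and rad14 alterations (cell cycle control and DNA damage repair) were exposed to compounds. Growth inhibition was measured against vehicle-treated controls.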

[5] = NCI Yeast Anticancer Drug Screen. Data for the bub3 strain (AID 167); conditions: S. cerevisiae bub3 mutant strain, at 50.0 µM, hits give high values
How it was run: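 Readout: yeast growth inhibition, expressed relative to vehicle-only wells. The test organism is a mutant strain from a panel with lesions in DNA repair or checkpoint genes.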

[6] = NCI Yeast Anticancer Drug Screen. Data for the mlh1 rad18 strain (AID 175); conditions: S. cerevisiae mlh1 rad18 strain growth inhibition; at 50.0 µM; hits give high values
How it was run: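 Growth inhibition of the yeast strain was measured after compound exposure and expressed relative to vehicle-treated controls. The strain carries defined defects in DNA damage repair.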

Measured: growth inhibition

Cc1n[nH]c(=O)n1-c1cccnc1
inactive: [1] -0.7% | [2] 1.5% | [3] -9% | [4] -12.3% | [5] 3.55% | [6] 3.6%

c1ccc(CCN2CCN=C2Cc2ccccc2)cc1
inactive: [1] 13.8% | [2] 8% | [3] 0.95% | [4] -32.8% | [5] -27.1% | [6] 9.3%

C[C@H](CCC(c1ccccc1)c1ccccc1)[C@H]1CC[C@H]2[C@@H]3CC[C@@H]4C[C@H](O)CC[C@]4(C)C3=CC[C@]12C
inactive: [1] 1.7% | [2] -15.3% | [3] 4.1% | [4] 24.8% | [5] -1.75% | [6] 9.45%

CC(=O)C1C(=O)C(=O)N(c2ccc([N+](=O)[O-])cc2Cl)C1=O (stereo not given)
inactive: [1] -45.9% | [2] -35.8% | [3] 2.95% | [4] 2.95% | [5] -3.55% | [6] -33.2%

[O-][n+]1cccc(CO)c1
inactive: [1] -17.9% | [2] -47.9% | [3] -25.1% | [4] 6.05% | [5] -15% | [6] -4.35%

O=C(Oc1ccc2c(=O)cc(-c3ccccc3)oc2c1OC(=O)c1ccccc1)c1ccccc1
inactive: [1] 3% | [2] 7.6% | [3] -0.85% | [4] -3.15% | [5] -14.1% | [6] 3%

CN1CCC(c2ccccc2)(c2ccccc2)C(O)C1 (stereo not given)
inactive: [1] 1.15% | [2] -0.45% | [3] 13.7% | [4] 4.35% | [5] 3.3% | [6] 4.7%

CC(=O)OC1(C)N=NC2(CCCCC2)O1 (stereo not given)
inactive: [1] 3.45% | [2] -22.4% | [3] -37.1% | [4] 7.5% | [5] -12.1% | [6] -12.3%

OCCNc1ncnc2[nH]ncc12
inactive: [1] 2.75% | [2] -6.1% | [3] -20.6% | [4] -21.8% | [5] -24.2% | [6] 5.55%

CC(=O)Nc1cccc(OCCOc2ccccc2[N+](=O)[O-])c1
inactive: [1] -0.6% | [2] -11.3% | [3] -8.65% | [4] 3.15% | [5] 4.7% | [6] 8.2%

CC(=O)n1nc(Cl)c2cccnc2c1=O
inactive: [1] 11.8% | [2] -1.1% | [3] 4.3% | [4] 1.55% | [5] -0.4% | [6] 8.85%

O=C(O)C(O)c1ccc(Cl)cc1Cl (stereo not given)
inactive: [1] 1.3% | [2] -5.85% | [3] 10.9% | [4] 7.25% | [5] -19.3% | [6] 1.35%

NC1CC(=O)c2c(Cl)sc(Cl)c21 (stereo not given)
inactive: [1] 51.4% | [2] 35.7% | [3] 60.5% | [4] 41.6% | [5] 27.6% | [6] 1.15%

COc1ccc2cc3[n+](cc2c1O)CCc1cc2c(cc1-3)OCO2
inactive: [1] 6.75% | [2] -22.8% | [3] 19% | [4] 20.6% | [5] 22.2% | [6] 22.9%

CC(=O)NN(C)C(C)=O
inactive: [1] 6% | [2] 27.3% | [3] -4.2% | [4] 12.4% | [5] 15.9% | [6] 10.5%

CCCCCCCCCCCC(=O)NC(=S)Nc1ccc(C(=O)OCC)cc1
inactive: [1] 29.9% | [2] 31.9% | [3] 57.9% | [4] 1.35% | [5] 29.4% | [6] 45.4%

Cc1nc(N(CCO)CCO)c2sc(=S)n(-c3ccccc3)c2n1
inactive: [1] -35.5% | [2] -16.4% | [3] -43.9% | [4] -13.7% | [5] -14.2% | [6] -45.8%

O=C1CN(c2ccccc2)Cc2nc(Cl)ccc2N1
active: [6] 72.5%
inactive: [1] 39.9% | [2] 7.45% | [3] 24.4% | [4] 17.4% | [5] 3.55%

COc1ccc(C(=O)CC2=NC3NN(c4ccccc4)C(=O)C3=C2CC(=O)c2ccc(OC)cc2)cc1 (stereo not given)
inactive: [1] 48.1% | [2] 32.1% | [3] 55.5% | [4] 23.8% | [5] -2.25% | [6] 31.8%

O=C(/C=C/CBr)NC(Cc1ccccc1)C(=O)O (stereo not given)
inactive: [1] -1.45% | [2] -8.6% | [3] -18.1% | [4] -4% | [5] 15.6% | [6] -4.2%
